# Values joined by “and” are separate entries in the source; they are usually repeats but may differ in a detail not shown here. Equal values may be shown once.
# Assays:
# Plasmodium falciparum [1] = assay: GSK_TCMDC: Inhibition of Plasmodium falciparum 3D7 in whole red blood cells, using parasite LDH activity as an index of growth. Test compounds present at 2uM; format: functional
# Plasmodium falciparum [2] = assay: GSK_TCMDC: Inhibition of Plasmodium falciparum Dd2 in whole red blood cells, using parasite LDH activity as an index of growth. Test compounds present at 2uM; format: functional
Structure (SMILES),Inhibition (Plasmodium falciparum [1]),Inhibition (Plasmodium falciparum [2])
CC(=O)Oc1c(Cl)c(C)nc(C)c1-c1ccc(Oc2ccc(Cl)cc2)cc1,98%,96%
Nc1nc(N)c2c(ccc3c2ccn3Cc2ccc(Br)cc2)n1,100%,98%
Nc1nc(N)c2c(ccc3c2cnn3Cc2cccnc2)n1,95%,96%
Cc1cccc(Cn2ccc3c(N)nc(N)nc32)c1,82%,–
CCCOc1ccc(CNCCCCCCNCc2ccc(OCCC)c3ccccc23)c2ccccc12.CS(=O)(=O)O,100%,96%
CCCCN(CCCC)CCCN(CCCN(CCCC)CCCC)c1cc(C)nc(Nc2ccc(Cl)cc2)n1.O=C(O)C(=O)O,100%,99%
COc1ccc(C2c3ccccc3-c3nc(N)nc(N)c3C2C)cc1 (stereo unspecified),97%,0%
COc1ccc(Cc2c(Cl)nc3nc(N)nc(N)c3c2C)cc1,94%,3%
CN(Cc1cnc2nc(N)nc(N)c2n1)c1ccc(C(=O)N[C@@H](CCC(=O)O)C(=O)O)cc1 [METHOTREXATE],91% and 92%,44% and 66%
CCCCC#Cc1cnc2nc(N)[nH]c(=O)c2n1,89%,2%
CCCCNCc1cc(Cl)c2ccccc2c1O.Cl,100%,100%
Cc1nc(C)c(-c2ccc(S(=O)(=O)c3ccc(Cl)cc3)cc2)c(O)c1Br,97%,97%
Cc1ccccc1Cn1ccc2c3c(N)nc(N)nc3ccc21,100%,–
Cl.N=C(N)c1ccc2[nH]c(-c3cc4cc(C(=N)N)ccc4o3)cc2c1,94%,87%
